Screening data from PubChem.
Rows were chosen to be rich in hits. Some 10% of all compounds tested hit in one or more screens of this group.
NPR1 antag: blocks ANP-stimulated signaling of human Npr1 receptor | P16066 | HEK293 hNpr1 GloSensor cGMP, ANP-stimulated luminescence | Potency, µM (series often up to 46.3 µM), usual class: inhibitors | 76,000 compounds, 1.6% hits | AID 1347048; calls by dose curve; also: nearly all actives have a fitted effect of over 60% in size
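Compound pre-incubated 30 min at room temperature on GloSensor-loaded HEK293 cells stably carrying hNpr1 and the pGS-40F cGMP biosensor. Stimulation uses hNppA at 0.1 nM final; luminescence is taken at baseline and 20 min post-agonist.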
HEK cytotox: HEK 293 cell cytotoxicity; HEK 293 viability, ATP luminescence (CellTiter-Glo), 48-72 h; 94,000 compounds, 6.6% hits; Potency, µM (highest dose often 115 µM), actives largely listed as inhibitors; AID 1345083; also: nearly all actives have a fitted effect of over 60% in size
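Pintool-delivered compounds were incubated with HEK 293 cells (250 cells/well) at 37 degree Celsius for 48 or 72 hr. ATP-dependent luminescence (CellTiter-Glo) then reported remaining viable cells.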
NIH3T3 tox: cytotoxic compounds in NIH 3T3 cells; NIH 3T3 viability, CellTiter-Glo ATP luminescence, 48-72 h; Potency, µM (series often up to 96.7 µM), most hits filed as inhibitors; 94,000 compounds, 4.3% hits; AID 1345082; also: nearly all actives have a fitted effect of over 55% in size
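ATP-dependent luminescence (CellTiter-Glo) served as the viability signal for NIH 3T3 cells treated with compound for 48 or 72 hr at 37 °C.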
FLuc inh: Photinus pyralis luciferase inhibition | P08659 | purified P. pyralis luciferase, luminescence, biochemical | Potency, µM (top dose mostly 115 µM), usual class: inhibitors | 76,000 compounds, 2.5% hits | AID 1347043; also: nearly all actives have a fitted effect of over 65% in size
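Inhibitors were tested against purified firefly luciferase in a biochemical, low-substrate format (both substrates at 10uM) and luminescence measured with a CCD imager.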
GPT2 inhibitor: GPT2 alanine aminotransferase inhibition; Q8TD30; Recombinant GPT2, coupled pyruvate oxidase/HRP Amplex Red fluorescence; Potency, µM (top dose mostly 57.7 µM), hits mostly inhibitors; 100,000 compounds, 0.25% hits; also: nearly all actives have a fitted effect of over 60% in size
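Fluorescence of coupled pyruvate oxidase/HRP/Amplex Red system (50uM Amplex, 30 min, dark) reports pyruvate formed by GPT2. Enzyme reaction: 10ng/uL GPT2, 2mM L-alanine, 250uM a-KG, 30 min room temperature, pH 7.5; 50uM AOA control.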
Of the large screens only hits and unclear results are named; the others gave an inactive call. Unless noted, calls follow the shape of the dose curve; as a rule, active = well fitted curve in the direction sought with a large enough effect; inconclusive = small, poorly fitted or top-dose-only effect, or another doubt; inactive = no such curve, though single readings can be large; an effect the other way counts as inactive or inconclusive.

Cc1noc2c(NC3CCC(O)CC3)cc(-c3cccnc3)nc12 (centres undefined)	NIH3T3 tox 25µM
COc1cccc([S+](=O)([O-])N2CCC3(CC(c4cccc(C(F)(F)F)c4)=NO3)C2)c1 (centres undefined)	none (no result: NPR1 antag, FLuc inh)
FC(F)(F)c1ccc2nc([C@H]3CCN(Cc4ccc(Cl)cc4)C3)[nH]c2c1	NPR1 antag inconclusive, HEK cytotox 22µM, NIH3T3 tox inconclusive, FLuc inh inconclusive
COc1ccc(CC2(CO)CCN(c3cc(OC)nc(N)n3)CC2)cc1	NPR1 antag inconclusive, HEK cytotox 45µM
O=C(COc1cccnc1)N[C@@H]1[C@@H]2CCO[C@@H]2[C@@H]1C1CCCC1	none
Cc1csc(Nc2ccc3c(n2)CN(Cc2ccccc2C)C(=O)CO3)n1	NPR1 antag inconclusive, HEK cytotox 25µM, NIH3T3 tox 25µM
CC(c1ccc(F)cc1)N1Cc2cc(NC(=O)c3cccs3)ccc2OCC1=O (centres undefined)	NPR1 antag inconclusive, HEK cytotox 22µM, NIH3T3 tox inconclusive
Cc1nc(C)c(C(=O)N2CCCC2c2nc(CCOCC3CCCC3)no2)s1 (centres undefined)	HEK cytotox inconclusive
Clc1ccccc1C1(c2ccnc(NCc3ccccn3)n2)CCNCC1	HEK cytotox inconclusive
CC(=O)c1ccc(NC(=O)Cn2c(-c3ccc(Cl)cc3)nc(C)cc2=O)cc1	HEK cytotox 44.7µM, NIH3T3 tox inconclusive
CC(C)C[C@@H]1N[C@H](C(=O)N2CCCC2)Cc2cn(Cc3ccccn3)c3cccc1c23	HEK cytotox 112µM, NIH3T3 tox inconclusive
Cc1ccccc1-c1nc(N2CCOCC2)cc2c1CN(Cc1ccccc1)C2=O	HEK cytotox 50.1µM, NIH3T3 tox 25.1µM
Cn1c(CO[C@H]2CN(Cc3ccc4c(c3)OCCO4)C[C@H]2F)nc2ccccc21	HEK cytotox inconclusive, NIH3T3 tox 89.1µM
COc1ccccc1C(=O)NC1CCN(c2ccc3nnc(-c4ccccc4)n3n2)CC1	HEK cytotox 35µM, NIH3T3 tox inconclusive (no result: NPR1 antag, FLuc inh, GPT2 inhibitor)
CCOc1cc(=O)n2c(c1C(=O)NCCCN1CCCCC1)CCCCC2	none
O=C(Nc1ccc(F)cc1)C1CCN(C(=O)c2ncn3c2COC(c2ccc(F)cc2)C3)CC1 (centres undefined)	FLuc inh 32µM
c1ccc(CCN2CCNc3cc(-c4cn[nH]c4)ncc3C2)cc1	HEK cytotox inconclusive, NIH3T3 tox 89µM
c1ccc(C2(c3ccccc3)CCCN(Cc3cscn3)C2)cc1	HEK cytotox 40µM, NIH3T3 tox inconclusive
COc1nc2nc(CCc3ccccc3)n(C)c2cc1-c1cccc(CO)c1	HEK cytotox inconclusive, NIH3T3 tox inconclusive, FLuc inh 70.8µM
COc1ccc(C2(C(=O)NCCc3ncc(C)n3Cc3ccc(F)cc3)CC2)cc1	HEK cytotox inconclusive, NIH3T3 tox inconclusive
C(Cc1noc(C2CNC2)n1)OCC1CC1	HEK cytotox 11µM, NIH3T3 tox 16µM
COc1ccc(CNC(=O)C2CCCN2c2nccc(Nc3ccc(C)cc3)n2)cc1 (centres undefined)	HEK cytotox inconclusive, NIH3T3 tox inconclusive (no result: NPR1 antag, FLuc inh)
Cc1nn2c(c1-c1ccnn1C(C)C)N(C(=O)c1ccc(F)cc1)CCC2	NIH3T3 tox inconclusive
CC1Oc2ccc(NC(=O)Cc3ccc(F)cc3)cc2CN(CCc2ccc(F)cc2)C1=O (centres undefined)	HEK cytotox inconclusive, NIH3T3 tox inconclusive
COCc1cc(C[C@@H]2C[C@H](NCC3CC3)C2(C)C)no1	none
O=C(NCCc1ccccc1F)C1CCN(c2ccnc3ccnn23)CC1	HEK cytotox inconclusive, NIH3T3 tox inconclusive (no result: NPR1 antag, FLuc inh)
c1ccc(-c2nnc([C@H]3CCN(C4CCC4)C3)o2)cc1	HEK cytotox inconclusive, FLuc inh 25µM
Cc1ccc(C(=O)N2CCc3[nH]nc(C(=O)NCCCc4ccccc4)c3C2)cc1	HEK cytotox inconclusive, NIH3T3 tox inconclusive
CN(C)c1ccc(-c2nnc([C@H]3CCN(C4CCC4)C3)o2)cc1	FLuc inh 71µM
O=C(CC1CC1)N1CCC(Oc2cnc3c(ccn3-c3cncnc3)c2)CC1	HEK cytotox inconclusive, NIH3T3 tox inconclusive
